Screening data (PubChem)
Cycloheximide cs – affects cycloheximide protein synthesis inhibition readout, counter-screen; cell reporter, cycloheximide protein synthesis inhibition counterscreen; max response, %; 12% of 300,000 active; in the data active = max response mostly above about 13%, no sharp cut-off; inactive = mostly below about 14%; note: read at 38.3 µM for the half of the compounds with a filed dose; 0% is about no effect
HCMV antiviral – human cytomegalovirus inhibition; activity change, negative = inhibition, % at 57.5 µM; 4.5% of 410,000 active; HFF cells, HCMV-luciferase reporter, 72 h; stronger effect = lower value; AID 1259415; in the data active = activity change below about -60%; inconclusive = no clear call, values can overlap the other calls; inactive = above about -39%; note: % is set by controls: 0 for no effect and ±100 for the full control effect
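After 16 h attachment at 37C, HFF cells received test compound and HCMV-luciferase (1 PFU/cell); reporter luminescence read 72 h later, data normalized against buffer-only and known inhibitor Salinomycin.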
Pf growth 48h – inhibits P. falciparum growth in the first generation, 48 h; P. falciparum luciferase growth in erythrocytes, 48 h; Potency, µM (series often up to 28.7 µM), inactives show top-dose activity change, negative = inhibition, usual class: inhibitors; 5.9% of 310,000 active; AID 504832; note: potency is the fitted concentration of half-maximal effect; % is set by controls: 0 for no effect and ±100 for the full control effect
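Cell-based growth assay: transgenic P. falciparum expressing firefly luciferase, cultured in red cells within RPMI 1640 containing 0.5% w/v Albumax, 24 mM bicarbonate and gentamycin. A drop in luciferase activity indicates inhibition.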
Pf growth 96h – P. falciparum growth inhibition at 96 hours. P. falciparum luciferase reporter growth, 96 h. Potency, µM (series often up to 28.7 µM), for the others: at the top dose activity change, negative = inhibition, hits mostly inhibitors. 6.9% of 320,000 active; note: potency is the fitted concentration of half-maximal effect; % is set by controls: 0 for no effect and ±100 for the full control effect
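Plates of compound plus infected erythrocytes (2% hematocrit, 0.05% parasitemia final) incubate 96 hours, 37 C, 5% CO2. Detection reagent added; reduced luminescence from the parasites' luciferase reporter flags inhibition.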
Shiga toxin inh – blocks Shiga toxin action in Vero cells; Vero cells, Shiga toxin protein synthesis inhibition reporter; inhibition, % at 38.7 µM; 9.2% of 290,000 active; in the data active = inhibition mostly above about 28%, no sharp cut-off; inactive = mostly below about 43%; note: 0% is about no effect
The depositor's hits bear a star; ? = inconclusive; / = no result given. The list is not random: actives were taken first. Their share in the collection is about 20%. Unless noted, calls come from the whole dose curve; as a rule, active = well fitted inhibition curve with a large enough effect; inconclusive = small, poorly fitted or top-dose-only effect, or another doubt; inactive = no such curve, though single readings can be large or run the other way.

SMILES	Cycloheximide cs	HCMV antiviral	Pf growth 48h	Pf growth 96h	Shiga toxin inh
CN(C)c1ccc(C=c2c3ccccc3n3c2cc(-c2ccccc2)[n+]3C)cc1	/	-99*	/	/	/
CCCCOc1ccc(OCCNC(=O)C2CCCN2C(=O)Nc2ccccc2)cc1 (configuration not stated)	-2	8	14%	?	-12
N#CC1=C2SCN(Cc3ccco3)CN2C(=O)CC1c1ccccc1F (configuration not stated)	-1	/	-16%	/	-3
Cc1ccc(C(=S)NCS(=O)(=O)c2ccc(C)cc2)cc1	19*	-17	30%	33%	75
Cc1nn(C)cc1CN1CCC(n2nccc2NC(=O)CCCc2ccccc2)CC1	-4	1	4%	30%	-17
COc1ccc(CCNC(=O)c2c([S-])n(-c3ccc(C)cc3)c3cccc[n+]23)cc1	-3	?	?	10µM*	23
Cc1cccc(NC(=S)N2CCN(c3ccc(F)cc3)CC2)c1	-6	31	0%	-10%	6
Cc1nc(SCC(=O)Nc2ccc(CN3CCCC3)cc2)c2c(C)c(C)sc2n1	/	0	9.3µM*	13µM*	/
Cc1cc(NC(=O)COC(=O)C(C)Oc2ccc(Cl)cc2Cl)no1 (configuration not stated)	-4	4	17%	17%	2
CCOC(=O)c1ccc(NC(=O)C2CCN(S(=O)(=O)c3ccc(C)cc3)CC2)cc1	/	-1	/	/	/
CCCCn1cc(S(=O)(=O)c2ccc(C)cc2)c(=O)c2cc(F)c(N3CCCCC3)cc21	/	-8	/	/	/
N#CC1=C(SCC(=O)NC23CC4CC(CC(C4)C2)C3)NC(=O)C(C#N)C12CCCCC2 (configuration not stated)	3	-66*	?	?	6
Nn1cnc2c(c1=O)C1(CCCCC1)Cc1ccccc1-2	-5	-6	4%	?	-4
CCCCn1c(=N)n(CC(O)COc2cccc(C)c2)c2ccccc21 (configuration not stated)	-7	-63*	7.4µM*	?	-14
Nc1cccc(-c2cn3cc(C(F)(F)F)cc(Cl)c3n2)c1	36*	132	164%	181%	64*
C=CS(=O)(=O)c1sc(Cl)c(N2CCOCC2)c1[N+](=O)[O-]	16*	-72*	-7%	-13%	21
O=C(Nc1ccc(N2CCCC2)cc1)c1cccc(Cl)c1	25*	77	92%	-14%	52*
Cc1csc2c(=O)sc(NC(=O)c3ccc(F)cc3Cl)nc12	-1	-34	9%	24%	2
CC1Cc2cc(S(=O)(=O)N3CCC(C(=O)Nc4ccccn4)CC3)ccc2N1C(=O)C1CCC1 (configuration not stated)	-4	-73*	?	?	-8
Cc1ccc2c(c1)NC(=O)C(CC(=O)NCCN(C)C)O2 (configuration not stated)	5	11	/	1.7µM*	9
Cc1ccc(OCC(=O)NNC(=O)c2ccoc2C)c(Br)c1	8	-9	35%	12%	23
COc1ccc2c(c1)c1c(c(=O)n(-c3ccccc3)c(=O)n1CC(=O)Nc1ccc(C)c(C)c1)n2C	/	8	/	/	/
CC[C@@]1(c2cccc(C)c2)C(=O)N(C(=O)OC)N1C(=O)OC	6	74	58%	60%	3
CCc1nc(N2CCN(Cc3ccc4c(c3)OCO4)CC2)c2oc3ccccc3c2n1	2	-39	?	?	-12
CCc1ccc(NC(=O)N2CCN(c3ccc(F)cc3)CC2)cc1	7	?	?	102%	-7
SMILES	Cycloheximide cs	HCMV antiviral	Pf growth 48h	Pf growth 96h	Shiga toxin inh
Cc1nc(N2CCOCC2)c2c(C(=O)NCc3ccc(Cl)cc3)c(C)oc2n1	/	-14	/	/	/
CC(C)Oc1ccc(CNC(=O)Cc2ccc(NC(=O)N3CCSc4ncccc43)cc2)cc1	/	0	/	/	/
Cc1ccc(C(=O)c2cncc(Br)c2)cc1	22*	-71*	7%	-21%	41
COc1cc(OC)c(NC(=O)CCc2c(C)nc3ncnn3c2C)cc1Cl	/	-28	/	/	/
CC(=O)c1ccc(N2CCN(S(=O)(=O)c3c(C)nc4sc(C)cn4c3=O)CC2)cc1	/	1	/	/	/
CC(C)(C)OC(=O)N1CCC(c2c(C(=O)NCCN3CCOCC3)cnn2-c2ccccc2)CC1	/	0	/	/	/
COC(=O)c1c(-c2ccc3ccccc3c2)csc1NC(=O)Cc1ccc(OC)c(OC)c1	-3	-83*	8.3µM*	9.3µM*	-18
CCN(CC)S(=O)(=O)c1cc(C(=O)Oc2cccc(-c3cnc4ccccc4n3)c2)ccc1Br	61*	176	273%	/	65*
Cc1cc(SC(C)C(=O)Nc2c(C)n(C)n(-c3ccccc3)c2=O)nc2ccccc12 (configuration not stated)	-2	12	?	?	-18
CCOC(=O)C(=O)Nc1ccccc1C(=O)NCc1ccccc1	33*	-25	11%	?	85*
O=[N+]([O-])c1cccc(S(=O)(=O)N/N=C\c2ccc3c(c2)OCO3)c1	43*	31	-7%	16%	75*
O=C(COC(=O)COc1ccc(Cl)cc1Br)NC1CC1	/	18	/	/	/
COc1ccc(C(=O)/C=C/c2cn(CC(O)CN(CC(C)C)CC(C)C)c3ccccc23)cc1OC (configuration not stated)	21	/	/	/	19
O=C(COc1ccccc1Cl)Nc1ccc(N2CCCC2)cc1	25*	3	3%	2%	53*
CCN(CC)c1cc(-c2ccccc2)ncn1	9	25	4%	0%	-1
CCOC(=O)CSc1nc2cc(C(=O)NCc3ccco3)ccc2c(=O)n1C1CCCCC1	-2	47	5.9µM*	-2%	-13
O=C(Cc1cn(Cc2cccc(Cl)c2)c2ccccc12)N1CCCCCC1	-2	4	-6%	?	-13
Cc1ccc(CNC(=O)C2CCC(CNS(=O)(=O)c3ccc4c(c3)CCCC(=O)N4)CC2)cc1 (configuration not stated)	/	36	/	/	/
Cc1ccc(NC(=O)c2ccc(N3CCOCC3)c([N+](=O)[O-])c2)cc1S(=O)(=O)N1CCOCC1	2	-98*	?	?	-12
Cc1cc(C)c2c(n1)SCCN2C(=O)Nc1ccc(C(=O)Nc2ccc(C(C)C)cc2)cc1	/	0	/	/	/
Cc1cccc(N2C(=S)NC3c4ccccc4OC2(C)C3C(=O)N(C)C)c1 (configuration not stated)	2	32	4%	9.3µM*	8
O=C(O)c1cccc(COc2ccccc2Cl)c1	14*	?	14%	/	19*
CN1CCN(c2ccccc2NC(=O)c2ccc(-c3ccccc3)cc2)CC1	-7	65	?	/	-14
COc1ccc(N2CCN(C(=O)COC(=O)[C@@H](NC(=O)c3ccccc3Cl)C(C)C)CC2)cc1	/	-15	/	/	/
